Test [1] in a line: NCI Yeast Anticancer Drug Screen. Data for the rad50 strain (AID 155).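 Further: 0% = growth of vehicle-only cultures of the same strain.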 The note with it: S. cerevisiae rad50 strain growth inhibition, hits give high values. The method, boiled down: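 Readout: growth inhibition relative to vehicle-treated cultures. Compound exposure was carried out in a genetically defined yeast strain deficient in DNA damage repair.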
The nature of test [2]: NCI Yeast Anticancer Drug Screen. Data for the mec2-1 strain (AID 157). Conditions: S. cerevisiae mec2-1 strain, hits give high values. The method, boiled down:
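Using mec2-1 yeast: add compound, measure growth, express inhibition versus vehicle-treated cultures.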

A short description of test [3]: NCI Yeast Anticancer Drug Screen. Data for the sgs1 mgt1 strain (AID 161).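 Further: 0% = growth of cultures given vehicle only.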 Conditions: S. cerevisiae sgs1 mgt1 strain, hits give high values. The method, boiled down: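 Percent growth inhibition was derived by comparing compound-exposed mutant yeast with vehicle-exposed cultures. The strain carries alterations in DNA damage repair.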
Test [4] can be described thus: NCI Yeast Anticancer Drug Screen. Data for the cln2 rad14 strain (AID 165).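 Further: 0% = growth equal to vehicle treated cultures.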 The note with it: S. cerevisiae cln2 rad14 strain, hits give high values. The method, boiled down: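 Yeast strain cln2 rad14, bearing defects in cell cycle control and DNA repair, serves as the test system; values reflect growth inhibition compared with vehicle.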
The nature of test [5]: NCI Yeast Anticancer Drug Screen. Data for the bub3 strain (AID 167). The note with it: S. cerevisiae bub3 mutant strain, hits give high values. The method, boiled down: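 Readout: yeast growth inhibition, expressed relative to vehicle-only wells. The test organism is a mutant strain from a panel with lesions in DNA repair or checkpoint genes.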
Test [6] in a line: NCI Yeast Anticancer Drug Screen. Data for the mlh1 rad18 strain (AID 175). The note with it: S. cerevisiae mlh1 rad18 strain growth inhibition, hits give high values. The method, boiled down: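 Steps: expose repair-defective yeast to compound; measure growth; express inhibition against vehicle-treated controls.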
The mark [7] stands for this setting: at 5.0 µM (retest, dose inferred, filed as 0.5).
Setting [8] is: at 50.0 µM (retest, dose inferred, filed as 5.0).

Compounds without any hit were thinned out: in the full panel of roughly 79,000, 15% have a hit. Unmarked numbers belong to inactive results. Active and inactive are the calls of the source. No stated cut-off is given here; in the data, active means growth inhibition above about 70%; inactive means the rest.

Take `O=C(NC(=Nc1ccccc1)SCCSC(=Nc1ccccc1)NC(=O)c1ccccc1)c1ccccc1`: the growth inhibition in test [1] (setting [7]) is 0%; in test [1] (setting [8]), 0%; in test [1] (at 50.0 µM), 85.6% (active); in test [2] (setting [7]) it was 18%; in test [2] (setting [8]) it was 18%; in test [2] (at 50.0 µM) it was 79.9% (active). The growth inhibition is 10% in test [3] (setting [7]); 10% in test [3] (setting [8]); 86.2% (active) in test [3] (at 50.0 µM); 5% in test [4] (setting [7]); 5% in test [4] (setting [8]); 84.5% (active) in test [4] (at 50.0 µM). The growth inhibition in test [5] (setting [7]) is -3%; in test [5] (setting [8]) it was -3%; in test [5] (at 50.0 µM), 88% (active); in test [6] (setting [7]), 1%; in test [6] (setting [8]), 1%; in test [6] (at 50.0 µM), 78% (active).
With `COc1ccc2c(c1)OC(c1ccccc1O)CC2=O` (configuration not stated), the growth inhibition is 0% in test [1] (setting [7]); -17% in test [1] (setting [8]); 55.9% in test [1] (at 50.0 µM); -44% in test [2] (setting [7]); -30% in test [2] (setting [8]); 24.1% in test [2] (at 50.0 µM). Further, the growth inhibition in test [3] (setting [7]) was -10%; in test [3] (setting [8]) it was 11%; in test [3] (at 50.0 µM), 72.1% (active); in test [4] (setting [7]), -14%; in test [4] (setting [8]), 12%; in test [4] (at 50.0 µM), 20.7%. Besides, the growth inhibition in test [5] (setting [7]) was -2%; in test [5] (setting [8]), -9%; in test [5] (at 50.0 µM) it was 55.5%; in test [6] (setting [7]), -70%; in test [6] (setting [8]), -34%; in test [6] (at 50.0 µM), 36.5%.
In the case of `CSC(=S)NN=C1CCCC1`, the growth inhibition was 66% in test [1] (setting [7]); 97% (active) in test [1] (setting [8]); 87.5% (active) in test [1] (at 50.0 µM); 57% in test [2] (setting [7]); 98% (active) in test [2] (setting [8]); 83.7% (active) in test [2] (at 50.0 µM). In addition, the growth inhibition in test [3] (setting [7]) is 61%; in test [3] (setting [8]), 97% (active); in test [3] (at 50.0 µM) it was 89.9% (active); in test [4] (setting [7]), 49%; in test [4] (setting [8]) it was 98% (active); in test [4] (at 50.0 µM), 57.8%. In addition, the growth inhibition was 78% (active) in test [5] (setting [7]); 98% (active) in test [5] (setting [8]); 94.8% (active) in test [5] (at 50.0 µM); 58% in test [6] (setting [7]); 97% (active) in test [6] (setting [8]); 89.5% (active) in test [6] (at 50.0 µM).
Take `COc1cc(CNc2nc3ccccc3nc2-c2cccs2)cc(OC)c1OC`: the growth inhibition in test [1] (setting [7]) is 5%; in test [1] (setting [8]), 12%; in test [1] (at 50.0 µM), 10%; in test [2] (setting [7]) it was -13%; in test [2] (setting [8]), -22%; in test [2] (at 50.0 µM), 0.65%. Besides, the growth inhibition is -1% in test [3] (setting [7]); 20% in test [3] (setting [8]); 19.6% in test [3] (at 50.0 µM); -12% in test [4] (setting [7]); 9% in test [4] (setting [8]); 60% in test [4] (at 50.0 µM). The growth inhibition in test [5] (setting [7]) was -12%; in test [5] (setting [8]) it was -8%; in test [5] (at 50.0 µM), 30%; in test [6] (setting [7]), -17%; in test [6] (setting [8]), 17%; in test [6] (at 50.0 µM), 55.3%.
Turning to `C=C1CC(O)C2C(C[Se]c3ccccc3)C(=O)O[C@@H]2C2C(=C)[C@@H](O)CC12` (some centres not stated), the growth inhibition in test [1] (setting [7]) is -3%; in test [1] (setting [8]), 27%; in test [1] (at 50.0 µM), 46.4%; in test [2] (setting [7]), 1%; in test [2] (setting [8]) it was 36%; in test [2] (at 50.0 µM), 52.1%. For the same molecule, the growth inhibition is 0% in test [3] (setting [7]); 43% in test [3] (setting [8]); 29.6% in test [3] (at 50.0 µM); -5% in test [4] (setting [7]); 5% in test [4] (setting [8]); -13.3% in test [4] (at 50.0 µM). The growth inhibition in test [5] (setting [7]) was -9%; in test [5] (setting [8]), 11%; in test [5] (at 50.0 µM), 30.2%; in test [6] (setting [7]), -2%; in test [6] (setting [8]), 30%; in test [6] (at 50.0 µM), 70.7% (active).
`CC(C)=NOCCOC(=O)C(c1ccccc1)c1ccccc1`: the growth inhibition in test [1] (setting [7]) was -4%; in test [1] (setting [8]), 3%; in test [1] (at 50.0 µM), 80.7% (active); in test [2] (setting [7]) it was -5%; in test [2] (setting [8]), 2%; in test [2] (at 50.0 µM), 75% (active). Also, the growth inhibition is -8% in test [3] (setting [7]); -2% in test [3] (setting [8]); 92% (active) in test [3] (at 50.0 µM); 0% in test [4] (setting [7]); 18% in test [4] (setting [8]); 39.6% in test [4] (at 50.0 µM). Further, the growth inhibition was 7% in test [5] (setting [7]); 25% in test [5] (setting [8]); 96.6% (active) in test [5] (at 50.0 µM); -6% in test [6] (setting [7]); 0% in test [6] (setting [8]); 89% (active) in test [6] (at 50.0 µM).
As for `CCOC1=C(c2ccccc2)Sc2ccc(C)cc2C1c1ccc(C)cc1` (configuration not stated), the growth inhibition in test [1] (setting [7]) is 15%; in test [1] (setting [8]) it was 35%; in test [1] (at 50.0 µM), 60.2%; in test [2] (setting [7]), 0%; in test [2] (setting [8]), 76% (active); in test [2] (at 50.0 µM), 78.2% (active). For the same molecule, the growth inhibition in test [3] (setting [7]) is 10%; in test [3] (setting [8]), 81% (active); in test [3] (at 50.0 µM) it was 95.3% (active); in test [4] (setting [7]), -4%; in test [4] (setting [8]) it was 51%; in test [4] (at 50.0 µM), 13.1%. The growth inhibition is -3% in test [5] (setting [7]); 61% in test [5] (setting [8]); 90% (active) in test [5] (at 50.0 µM); -2% in test [6] (setting [7]); 81% (active) in test [6] (setting [8]); 82.9% (active) in test [6] (at 50.0 µM).
Take `NC(N)=N/N=C(\c1ccc(F)cc1)c1ccc(C(F)(F)F)cc1`: the growth inhibition is 5% in test [1] (setting [7]); 99% (active) in test [1] (setting [8]); 72.6% (active) in test [1] (at 50.0 µM); -3% in test [2] (setting [7]); 96% (active) in test [2] (setting [8]); 30.2% in test [2] (at 50.0 µM). The growth inhibition in test [3] (setting [7]) is -2%; in test [3] (setting [8]) it was 99% (active); in test [3] (at 50.0 µM), 80.5% (active); in test [4] (setting [7]), -4%; in test [4] (setting [8]) it was 93% (active); in test [4] (at 50.0 µM), -12.7%. For the same molecule, the growth inhibition was -1% in test [5] (setting [7]); 99% (active) in test [5] (setting [8]); 83.7% (active) in test [5] (at 50.0 µM); 0% in test [6] (setting [7]); 99% (active) in test [6] (setting [8]); 85.8% (active) in test [6] (at 50.0 µM).
For `CCN(CC)CCNC(=O)c1ccc2c(c1O)C(=O)c1ccccc1C2=O`, the growth inhibition in test [1] (setting [7]) is 6%; in test [1] (setting [8]), 54%; in test [1] (at 50.0 µM), 57.3%; in test [2] (setting [7]), 27%; in test [2] (setting [8]), 24%; in test [2] (at 50.0 µM) it was 36%. In addition, the growth inhibition was 1% in test [3] (setting [7]); 40% in test [3] (setting [8]); 60.5% in test [3] (at 50.0 µM); -10% in test [4] (setting [7]); 23% in test [4] (setting [8]); 3.55% in test [4] (at 50.0 µM). For the same molecule, the growth inhibition in test [5] (setting [7]) was -3%; in test [5] (setting [8]), 43%; in test [5] (at 50.0 µM), 33%; in test [6] (setting [7]) it was 9%; in test [6] (setting [8]) it was 44%; in test [6] (at 50.0 µM), 70% (active).

Source of the values: PubChem BioAssay (NCI).
